RTF Ca sens inh – cardiac RTF calcium desensitization; P19429+P45379; IANBD-labeled cardiac RTF, Ca2+ fluorescence; inhibition, % at 7.15 µM; 340,000 tested, 0.12% active; AID 493244;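 active = inhibition above the mean inhibition of all tested compounds plus 3 SD, cut at about 17% in these data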;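 note: assay run at fixed EC70 calcium of 1.6 mM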
CRFBP-R2 block – antagonists of CRF-binding protein/CRF-R2 receptor complex | HEK293 CRF-R2/CRF-BP, CRF-induced calcium fluorescence | inhibition, % at 11.8 µM | 350,000 tested, 0.59% active;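 active = inhibition of the ligand-induced calcium signal above about 50% at the single tested concentration, limit read from the data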
IDE cell inh – inhibits human insulin-degrading enzyme in HEK cells; P14735; FAbetaB cleavage, fluorescence polarization; inhibition, % at 5.59 µM; 320,000 tested, 0.41% active;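 active = percent inhibition above the average of all tested compounds plus 3 SD, set per screening campaign, cut at about 16% in these data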;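 note: IDE supplied by intact live HEK cells; FP after avidin binding of uncleaved biotin substrate so inhibition keeps polarization high; 0% = DMSO wells and 100% = 60 µM reference IDE inhibitor Ii1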
Target sequence (P14735 whole entry, looked up): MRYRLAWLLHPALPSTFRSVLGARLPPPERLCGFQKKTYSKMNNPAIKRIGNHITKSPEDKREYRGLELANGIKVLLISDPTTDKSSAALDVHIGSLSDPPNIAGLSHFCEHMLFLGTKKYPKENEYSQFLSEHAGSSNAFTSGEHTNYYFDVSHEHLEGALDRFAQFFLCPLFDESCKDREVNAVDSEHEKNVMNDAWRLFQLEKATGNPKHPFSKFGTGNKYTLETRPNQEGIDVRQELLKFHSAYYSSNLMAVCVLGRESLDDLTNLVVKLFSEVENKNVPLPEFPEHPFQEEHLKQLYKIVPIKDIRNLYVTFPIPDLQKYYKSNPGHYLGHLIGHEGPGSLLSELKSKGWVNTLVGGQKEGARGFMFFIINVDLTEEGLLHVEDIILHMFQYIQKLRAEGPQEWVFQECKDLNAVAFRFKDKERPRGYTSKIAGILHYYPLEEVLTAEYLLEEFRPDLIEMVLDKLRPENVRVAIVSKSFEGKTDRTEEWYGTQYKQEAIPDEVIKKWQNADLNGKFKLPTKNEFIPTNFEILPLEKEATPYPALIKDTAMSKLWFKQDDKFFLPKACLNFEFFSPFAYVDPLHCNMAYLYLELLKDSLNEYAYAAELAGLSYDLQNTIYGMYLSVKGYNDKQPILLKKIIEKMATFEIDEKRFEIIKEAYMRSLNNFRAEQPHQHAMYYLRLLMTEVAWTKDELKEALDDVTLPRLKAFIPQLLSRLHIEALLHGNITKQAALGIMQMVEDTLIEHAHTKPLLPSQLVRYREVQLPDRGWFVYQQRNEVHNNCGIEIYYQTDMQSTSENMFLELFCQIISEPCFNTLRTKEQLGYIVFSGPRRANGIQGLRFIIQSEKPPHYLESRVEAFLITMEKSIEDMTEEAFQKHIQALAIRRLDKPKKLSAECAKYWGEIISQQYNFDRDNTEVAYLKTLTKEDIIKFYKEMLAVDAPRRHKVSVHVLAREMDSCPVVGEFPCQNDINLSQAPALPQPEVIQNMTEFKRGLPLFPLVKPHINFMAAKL
IDE act – IDE (human) activation, cell-based; P14735; HEK cells, FAbeta-B cleavage, fluorescence polarization; 0% vehicle, 100% cell-free pure enzyme wells; activation, % at 5.96 µM; 340,000 tested, 0.073% active; AID 493087;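 active = activation above the mean of all tested compounds plus 3 SD, set per screening campaign, cut at about 17% in these data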
CRFBP-R2 agonist – CRF-BP/CRF-R2 complex agonism; activation, % at 13.2 µM; HEK293 CRF-R2/CRF-BP, calcium dye fluorescence (FLIPR); percent of saturating CRF peptide response; 350,000 tested, 0.46% active;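 active = activation of at least 50%, plus an integration ratio under a set limit after plate pattern correction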;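 note: plate controls were neutral control wells without compound for no effect and CRF at EC100 for full effect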
cardiac RTF act – cardiac RTF calcium sensitization | P19429+P45379 | 340,000 tested, 0.24% active | activation, % at 7.2 µM | IANBD-labeled TnC RTF fluorescence at EC20 calcium; 0% EC20 calcium, 100% full calcium;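 active = activation above the mean over all tested compounds plus 3 SD, cut at about 30% in these data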;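 note: rise in fluorescence read as greater calcium sensitivity of cardiac thin filaments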
Numbers without * were called inactive. Most compounds without a hit are left out; they make up all but 1.5% or so of the library.

What do the screens show for `NC(=O)COc1ncn(-c2ccccc2)n1`?
RTF Ca sens inh: -6; CRFBP-R2 block: 57*; IDE cell inh: 6; IDE act: 4; CRFBP-R2 agonist: 1; cardiac RTF act: -7

What do the screens show for `COc1cc(/C=C/C(=O)OCC(=O)N(CC(C)C)c2c(N)n(Cc3ccccc3)c(=O)[nH]c2=O)ccc1O`?
RTF Ca sens inh: -3; CRFBP-R2 block: -41; IDE act: 1; CRFBP-R2 agonist: 120*; cardiac RTF act: -5

Results for CCC[C@H](CN[C@@H](CNC)[C@H](C)CC)NCCc1cc(C(F)(F)F)cc(C(F)(F)F)c1 ?
RTF Ca sens inh: 1; CRFBP-R2 block: -37; IDE cell inh: 6; IDE act: 8; CRFBP-R2 agonist: 7; cardiac RTF act: 11

What do the screens show for `O=C1NC(=S)S/C1=C\c1coc2ccc(O)cc2c1=O`?
RTF Ca sens inh: -9; CRFBP-R2 block: 96*; IDE cell inh: 5; IDE act: -4; CRFBP-R2 agonist: -1; cardiac RTF act: 3

Results for Cc1ccc(S(=O)(=O)N2CCc3ccccc3C2CC(=O)O)cc1 (stereo unspecified) ?
RTF Ca sens inh: -2; CRFBP-R2 block: -3; IDE cell inh: 5; IDE act: -5; CRFBP-R2 agonist: -2; cardiac RTF act: -1

What do the screens show for `COc1ccc2c(c1)c(CC(=O)Nc1cccc(S(N)(=O)=O)c1)c(C)n2C(=O)c1ccc(Cl)cc1`?
RTF Ca sens inh: -23; CRFBP-R2 block: 2; IDE cell inh: -4; IDE act: 3; CRFBP-R2 agonist: 8; cardiac RTF act: 3

How did CCOc1ccc2nc(NC(=O)C3CSC4(C)CCC(=O)N34)sc2c1 (stereo unspecified) do in these assays?
RTF Ca sens inh: -5; CRFBP-R2 block: -13; IDE cell inh: 0; IDE act: 4; CRFBP-R2 agonist: 0; cardiac RTF act: 1

Results for CC(=O)Nc1ccc(C(=O)CSc2nccc(=O)[nH]2)cc1 ?
CRFBP-R2 block: -17; IDE cell inh: 3; CRFBP-R2 agonist: -1

How did CCCOc1ccc(C(=O)N2CCN(c3ccc(NC(=O)CC)cc3Cl)CC2)cc1 do in these assays?
RTF Ca sens inh: 4; CRFBP-R2 block: 62*; IDE cell inh: -3; IDE act: -2; CRFBP-R2 agonist: -2; cardiac RTF act: -4

What do the screens show for `C#CCOCCOCCOCCNc1nc(N2CCN(C(=O)CCCCCCCCCCNC(=O)[C@H]([C@@H](C)CC)n3cc(CCCCCN)nn3)CC2)nc(N2CCN(C(=O)CCCCCCCCCCNC(=O)[C@H](CO)n3cc(CCCCCN)nn3)CC2)n1`?
RTF Ca sens inh: -8; CRFBP-R2 block: -42; IDE cell inh: 9; IDE act: 37*; CRFBP-R2 agonist: 77*; cardiac RTF act: -2

What do the screens show for `CSCCC(NC(=O)c1ccccc1)C(=O)NNC(=O)c1csc(N2CCOCC2)n1` (stereo unspecified)?
RTF Ca sens inh: 1; CRFBP-R2 block: 13; IDE cell inh: -2; IDE act: 0; CRFBP-R2 agonist: 3; cardiac RTF act: 1

Results for CCN(CC)c1nc2ccccc2nc1C(C#N)C(=O)NCCCOC (stereo unspecified) ?
RTF Ca sens inh: -2; CRFBP-R2 block: -5; IDE cell inh: 7; IDE act: 1; CRFBP-R2 agonist: -1; cardiac RTF act: -3

How did O=C(NCc1ccc2c(c1)OCO2)C(=O)NCC1OCCN1S(=O)(=O)c1ccccc1 (stereo unspecified) do in these assays?
RTF Ca sens inh: -8; CRFBP-R2 block: 9; IDE cell inh: 2; IDE act: 6; CRFBP-R2 agonist: -1; cardiac RTF act: -2

How did CC1=NN(c2ccc(Br)cc2)C(=O)/C1=C/c1ccc(-c2ccccc2C(=O)O)o1 do in these assays?
RTF Ca sens inh: -1; CRFBP-R2 block: -7; IDE cell inh: -2; IDE act: 2; CRFBP-R2 agonist: 2; cardiac RTF act: 28

What do the screens show for `Cc1nc2sccn2c(=O)c1S(=O)(=O)Nc1cccc(Cl)c1C`?
RTF Ca sens inh: 2; CRFBP-R2 block: -25; IDE cell inh: -1; IDE act: 7; CRFBP-R2 agonist: 57*; cardiac RTF act: -5

What do the screens show for `Cc1nn(C)c(C)c1N1C(=O)c2cccc3c(N)ccc(c23)C1=O`?
RTF Ca sens inh: inactive; CRFBP-R2 block: -398; IDE cell inh: 7; IDE act: 12; CRFBP-R2 agonist: 330*; cardiac RTF act: active

How did COc1ccc(OC)c(NC(=O)c2ccccc2NS(=O)(=O)c2cccc3cccnc23)c1 do in these assays?
RTF Ca sens inh: -1; CRFBP-R2 block: 74*; IDE cell inh: -5; IDE act: 2; CRFBP-R2 agonist: 0; cardiac RTF act: -5

How did CCc1nnc(NC(=O)c2cccc(S(=O)(=O)N3CCN(C)CC3)c2)s1 do in these assays?
CRFBP-R2 block: -6; CRFBP-R2 agonist: 0

How did CCN1CC=C2C(C#N)=C(N)C(C#N)(C#N)C(c3cc(Cl)ccc3Cl)C2C1 (stereo unspecified) do in these assays?
RTF Ca sens inh: -38; CRFBP-R2 block: -12; IDE cell inh: 4; IDE act: -2; CRFBP-R2 agonist: 39; cardiac RTF act: 39*

How did COc1cccc(C(=O)O/N=C(\N)CS(=O)(=O)c2ccccc2)c1 do in these assays?
RTF Ca sens inh: -12; CRFBP-R2 block: -5; IDE cell inh: 9; IDE act: -6; CRFBP-R2 agonist: -4; cardiac RTF act: 2

What do the screens show for `CCOC(=O)c1nnn(-c2nonc2N)c1CN(C)C1CCCCC1`?
RTF Ca sens inh: -5; CRFBP-R2 block: 60*; IDE cell inh: -4; IDE act: -4; CRFBP-R2 agonist: -2; cardiac RTF act: -1

What do the screens show for `Nc1nn2c(C(F)(F)F)cc(=O)[nH]c2c1N=Nc1cccc(F)c1`?
RTF Ca sens inh: 8; CRFBP-R2 block: 87*; IDE cell inh: 2; IDE act: -2; CRFBP-R2 agonist: -7; cardiac RTF act: 1

What do the screens show for `CCCN1C(=O)c2cccc3c(N4CCCCC4)ccc(c23)C1=O`?
RTF Ca sens inh: -72; CRFBP-R2 block: -241; IDE cell inh: 10; IDE act: -49; CRFBP-R2 agonist: 206*; cardiac RTF act: 75*

Results for C/C(=N\NC(=O)c1ccccc1NC(=O)c1ccc(Cl)cc1)c1ccncc1 ?
RTF Ca sens inh: -2; CRFBP-R2 block: 72*; IDE cell inh: -3; IDE act: -6; CRFBP-R2 agonist: 1; cardiac RTF act: -5

What do the screens show for `O=C(O)c1ccc(N/N=C/c2c(F)cccc2Cl)cc1`?
RTF Ca sens inh: -1; CRFBP-R2 block: -1; IDE cell inh: -4; IDE act: 3; CRFBP-R2 agonist: -3; cardiac RTF act: -6

Results for N#C/C(=C/c1ccncc1)c1nc2ccccc2c(=O)[nH]1 ?
RTF Ca sens inh: -3; CRFBP-R2 block: 3; IDE cell inh: 4; IDE act: 1; CRFBP-R2 agonist: 1; cardiac RTF act: -2

Results for Nc1cnccc1C(=O)O ?
RTF Ca sens inh: -49; CRFBP-R2 block: -19; IDE cell inh: 0; IDE act: 4; CRFBP-R2 agonist: 24; cardiac RTF act: 39*
